Data taken from PubChem BioAssay AID1159580 (chemical genetic matrix, 2015).
In all, about 5,500 compounds went through this assay and about 2,000 (36%) were called active. Not shown: some 18% with an inconclusive outcome. Cut-off read from the data, not from the text of the source: active = normalized growth mostly below about 0.91 (no sharp cut-off); inconclusive = no clear call, values can overlap the other calls; inactive = mostly above about 0.92. The list shows a part of the results.

Experiment: chemical genetic growth profiling, strain panel (AID 1159580);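 note: tested at 20 µM; growth read once vehicle control cultures reached saturation at 30 °C; 1 = growth at the plate median or of vehicle wells; lower values mean less growth of the strain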
Conditions: S. cerevisiae deletion strains, growth OD

Measured: normalized growth

COC(=O)[C@]1(C)CC[C@]2(C)CC[C@]3(C)C4=CC=C5C(=CC(=O)C(O)=C5C)[C@]4(C)CC[C@@]3(C)[C@@H]2C1
active: locus YAL013W, strain DEP1, hits give low values 0.592 | locus YAL021C, strain ccr4, hits give low values 0.878 | locus YAL026C, strain drs2, hits give low values 0.592 | locus YAL030W, strain snc1, hits give low values 0.823 | locus YBL061C, strain skt5, hits give low values 0.635 | locus YBR009C, strain hhf1, hits give low values 0.691 | locus YBR023C, strain chs3, hits give low values 0.595 | locus YBR229C, strain ROT2, hits give low values 0.905 | locus YBR231C, strain swc5, hits give low values 0.503 | locus YBR279W, strain paf1, hits give low values 0.755 | locus YCL011C, strain gbp2, hits give low values 0.723 | locus YCL016C, strain dcc1, hits give low values 0.827 | locus YCL069W, strain vba3, hits give low values 0.775 | locus YCR088W, strain abp1, hits give low values 0.864 | locus YDL035C, strain GPR1, hits give low values 0.703 | locus YDL074C, strain BRE1, hits give low values 0.622 | locus YDL101C, strain DUN1, hits give low values 0.648 | locus YDL134C, strain PPH21, hits give low values 0.755 | locus YDL192W, strain arf1, hits give low values 0.889 | locus YDR001C, strain nth1, hits give low values 0.922 | locus YDR069C, strain doa4, hits give low values 0.514 | locus YDR137W, strain rgp1, hits give low values 0.693 | locus YDR150W, strain NUM1, hits give low values 0.835 | locus YDR159W, strain sac3, hits give low values 0.621 | locus YDR162C, strain NBP2, hits give low values 0.419 | locus YDR195W, strain ref2 1.24 [resistant] | locus YDR297W, strain sur2, hits give low values 0.646 | locus YDR318W, strain mcm21, hits give low values 0.852 | locus YDR334W, strain swr1, hits give low values 0.553 | locus YDR335W, strain msn5, hits give low values 0.733 | locus YDR392W, strain spt3, hits give low values 0.149 | locus YDR502C, strain sam2, hits give low values 0.878 | locus YEL003W, strain gim4, hits give low values 0.841 | locus YEL037C, strain rad23, hits give low values 0.814 | locus YEL061C, strain CIN8 (second series), hits give low values 0.784 | locus YEL061C, strain CIN8, hits give low values 0.76 | locus YER015W, strain faa2, hits give low values 0.687 | locus YER016W, strain bim1, hits give low values 0.78 | locus YER111C, strain swi4, hits give low values 0.573 | locus YER155C, strain BEM2 (second series), hits give low values 0.572 | locus YER155C, strain BEM2, hits give low values 0.846 | locus YER167W, strain BCK2, hits give low values 0.837 | locus YFR010W, strain ubp6, hits give low values 0.777 | locus YGL086W, strain mad1, hits give low values 0.921 | locus YGL167C, strain pmr1, hits give low values 0.881 | locus YGL173C, strain kem1, hits give low values 0.439 | locus YGL227W, strain vid30, hits give low values 0.879 | locus YGL240W, strain doc1, hits give low values 0.874 | locus YGL248W, strain PDE1, hits give low values 0.675 | locus YGL253W, strain hxk2, hits give low values 0.584 | locus YGR135W, strain pre9, hits give low values 0.843 | locus YHR013C, strain ard1, hits give low values 0.597 | locus YHR027C, strain rpn1, hits give low values 0.514 | locus YHR030C, strain SLT2, hits give low values 0.736 | locus YHR129C, strain ARP1, hits give low values 0.693 | locus YHR142W, strain chs7, hits give low values 0.488 | locus YIL066C, strain RNR3, hits give low values 0.523 | locus YIL073C, strain SPO22, hits give low values 0.531 | locus YIL125W, strain kgd1, hits give low values 0.892 | locus YJL092W, strain hpr5, hits give low values 0.836 | locus YJL095W, strain BCK1 (second series), hits give low values 0.615 | locus YJL095W, strain BCK1, hits give low values 0.634 | locus YJL115W, strain asf1, hits give low values 0.884 | locus YJL129C, strain trk1, hits give low values 0.625 | locus YJL134W, strain LCB3, hits give low values 0.921 | locus YJL154C, strain vps35, hits give low values 0.907 | locus YJL164C, strain tpk1, hits give low values 0.616 | locus YJL166W, strain qcr8, hits give low values 0.509 | locus YJL187C, strain SWE1 (second series), hits give low values 0.455
inactive: locus YBR021W, strain FUR4, hits give low values 1.02 | locus YBR171W, strain sec66, hits give low values 0.949 | locus YCL029C, strain bik1, hits give low values 0.94 | locus YDL005C, strain med2, hits give low values 0.956 | locus YDL040C, strain nat1, hits give low values 0.996 | locus YDL185W, strain tfp1, hits give low values 0.91 | locus YDR101C, strain arx1, hits give low values 0.935 | locus YDR388W, hits give low values 0.96 | locus YER110C, hits give low values 0.986 | locus YGL078C, strain dbp3, hits give low values 0.944 | locus YGR252W, strain gcn5, hits give low values 0.932 | locus YHR079C, strain IRE1 (second series), hits give low values 0.977 | locus YHR094C, strain hxt1, hits give low values 0.965 | locus YHR200W, strain rpn10, hits give low values 0.929 | locus YIR030C, strain dcg1, hits give low values 0.961 | locus YJL168C, strain set2, hits give low values 0.968
